This is an account of results in PubChem BioAssay AID778 (Sanford-Burnham Center for Chemical Genomics, 2007).

About 20,000 (21%) of roughly 96,000 compounds were called active.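 Rule for the calls: active = CYP2C19 inhibition above a set limit at 5 µM in the primary screen (cut at about 50% in these data); inactive = the rest.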 Not all results are given here.

Sequence of Cytochrome P450 2C19 (Homo sapiens) (P33261 whole entry, looked up): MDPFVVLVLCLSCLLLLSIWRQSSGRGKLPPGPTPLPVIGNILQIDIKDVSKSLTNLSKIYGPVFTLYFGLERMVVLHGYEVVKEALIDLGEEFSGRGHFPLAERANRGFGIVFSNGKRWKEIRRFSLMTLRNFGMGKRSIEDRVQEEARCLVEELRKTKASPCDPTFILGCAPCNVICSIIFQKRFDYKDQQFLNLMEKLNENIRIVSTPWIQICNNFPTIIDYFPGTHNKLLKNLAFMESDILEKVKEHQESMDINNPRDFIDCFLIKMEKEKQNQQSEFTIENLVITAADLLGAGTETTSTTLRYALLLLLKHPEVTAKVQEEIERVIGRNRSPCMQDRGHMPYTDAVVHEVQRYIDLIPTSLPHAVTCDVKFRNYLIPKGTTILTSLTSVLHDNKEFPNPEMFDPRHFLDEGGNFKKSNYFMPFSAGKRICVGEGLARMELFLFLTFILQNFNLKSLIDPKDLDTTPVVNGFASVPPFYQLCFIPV

The assay concerns the target Cytochrome P450 2C19 (Homo sapiens) (UniProt P33261). The experiment in a line: blockers of cytochrome P450 2C19 activity – biochemical, luminescence, ADME assay, primary screen (AID 778).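 Note: plate controls were negative control wells for no effect and 2.5 mM tranylcypromine positive control for full effect.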 As to conditions: CYP2C19 Supersomes, luciferin-H EGE luminescence, 30 min; at 5 µM; hits give high values.
Usually inhibition stands for the change of the read-out against control, counted positive when it falls. As to `COc1c(C)cccc1C(=O)Nc1cc(Cl)ccc1N1CCOCC1`, the inhibition is 20.6% (inactive). In the case of `COC(=O)c1ccc(CSc2ccc3nnc(-c4ccccc4)n3n2)o1` it was 63.7% (active); in that of `CC1(c2ccccc2Cl)NC(=O)N(CC(=O)NC(=O)NCc2ccco2)C1=O` (stereo unspecified), 22.5% (inactive).

As to `COc1ccc(S(=O)(=O)NC2(C(F)(F)F)N=C3SCCN3C2=O)cc1` (stereo unspecified), the inhibition was -1.5% (inactive). In the case of `O=C(Nc1ccccc1)Nc1ccccc1C(=O)NCc1ccco1` it was 79.3% (active); in that of `CCn1cc(C(=O)NCC2CCCO2)c(=O)c2cc(S(=O)(=O)N3CCCCC3)ccc21` (stereo unspecified), 13.6% (inactive); in that of `O=C(c1cccc(N2CCCC2=O)c1)N1CCOCC1`, -8.7% (inactive).

Regarding `C=CCOC(=O)C1=C(C)NC(C)=C(C(=O)OCC=C)C1c1cccs1`, the inhibition was 77% (active). Under `O=C(Nc1ccc2oc(-c3ccc4ccccc4c3)nc2c1)c1cccs1` stands -16.3% (inactive); under `COc1ccc(Cl)cc1NC(=O)c1oc(C)nc1C`, -9% (inactive); under `Cc1nnc(SCC(=O)N2CCc3ccccc32)n1-c1ccccc1`, 3.9% (inactive).

Regarding `COc1cccc(OC)c1C(=O)Nc1ccc(N2CCCCC2)cc1`, the inhibition was -3.6% (inactive). Under `O=C(NCc1ccccn1)c1cnc2sccn2c1=O` stands -12.6% (inactive).

In the case of `Nn1cnnc1N/N=C/c1cc([N+](=O)[O-])c(Cl)cc1Cl`, the inhibition is 15.9% (inactive). Under `O=C(N/N=C\c1ccc(-c2ccc(Cl)c(Cl)c2)o1)C(=O)N1CCCC1` stands 16.3% (inactive). In the case of `COc1ccc(NC(=O)NC2CC3CCCC(C2)N3Cc2ccccc2)cc1` (stereo unspecified) it was 0.4% (inactive); in that of `CC(C)(C)c1csc(NC2=NS(=O)(=O)c3ccccc32)n1`, 0.4% (inactive); in that of `S=C1NC(c2ccccc2)=NCN1c1ccc(Br)cc1`, 52.3% (active). Consider `O=C(CN1C(=O)COc2ccccc21)Nc1ccc(F)cc1`, for which the inhibition is 33.4% (inactive). In the case of `O=C(Nc1ccn(Cc2ccc(F)cc2)n1)c1ccncc1`, the inhibition is 97.8% (active).

Regarding `O=C(c1ccccc1)N1CCN(C(=O)N2CCCCC2)CC1`, the inhibition is 39.7% (inactive). Under `O=C(CSCc1c(F)cccc1Cl)NCC1CCCO1` (stereo unspecified) stands 52.6% (active); under `COc1ccc(CCNC(=O)COC(=O)c2ccc[nH]c2=O)cc1`, -10.2% (inactive).

Regarding `COc1ccc(CCNC(=O)CCCCn2c(=O)[nH]c3ccccc3c2=O)cc1OC`, the inhibition was 16.8% (inactive). As for `c1n[nH]c(NCc2ccc3c(c2)OCO3)n1`, the inhibition was -7.6% (inactive). Under `Cc1cccc(NC(=O)Cn2cc(C(=O)c3ccco3)c3ccccc32)c1` stands -13.3% (inactive). In the case of `CC(C)c1ccc(-c2nn[nH]n2)cc1` it was 25.4% (inactive). Under `O=C(Nn1cc(C(=O)N2CCN(c3ccccc3F)CC2)c2ccccc2c1=O)c1cnccn1` stands 9.8% (inactive); under `O=C(Nc1cccc2ccccc12)N1CCN(Cc2ccc3c(c2)OCO3)CC1`, 35.2% (inactive); under `Cc1ccc(-c2nn(-c3ccccc3)cc2/C=N/NC(=O)c2ccc3c(c2)OCO3)cc1`, 49.9% (inactive).

Consider `CCOC(=O)CN1CC23C=CC(O2)C(C(=O)Nc2ccc(F)cc2)C3C1=O` (stereo unspecified), for which the inhibition is 40.7% (inactive).

As to `CSCc1cc(N2CCOCC2)nc(SCc2ccc(Cl)cc2Cl)n1`, the inhibition was 50.8% (active). Under `Cc1ccc(C)c(S(=O)(=O)N2CC(=O)Nc3ccccc32)c1` stands 32.8% (inactive); under `CC(C)C1N=C2c3ccccc3N=C(SCC(=O)c3ccc(O)c(O)c3)N2C1=O` (stereo unspecified), 16.6% (inactive); under `COc1ccc(-n2c(C)cc(C(=O)CSc3nnc(-c4cccs4)o3)c2C)cc1`, 83.2% (active). Under `Cc1ccccc1OCc1nnc(SCC(=O)N2c3ccccc3Sc3ccc(Cl)cc32)o1` stands 12% (inactive). Under `Cc1ccccc1-n1c(C)cc(/C=N/NC(=O)c2ccc(CN3CCOCC3)cc2)c1C` stands 24.3% (inactive); under `O=C(CSc1nc2ccccc2o1)N1c2ccccc2Sc2ccc(Cl)cc21`, 36.4% (inactive); under `O=C(NCc1ccccc1)C1C(=O)N(Cc2ccccc2)C(=O)C1C1(O)CCCC1` (stereo unspecified), 91.9% (active).

On to `Cc1ccnc(N2CCC(C(=O)NC3CCCCCC3)CC2)n1`, for which the inhibition is 94.4% (active). In the case of `C=CCn1c(COc2cccc3cccnc23)nnc1SCC(=O)OC` it was 26.2% (inactive); in that of `COc1cccc2sc(Nc3nc(C)c(C(C)=O)s3)nc12`, 12.5% (inactive).

Take `Cc1ccc(C(=O)Nc2c(C#N)c(C)c(C)n2Cc2ccccc2)cc1`: the inhibition was 23.9% (inactive).

For `CCc1c(O)nc(SCC(=O)Nc2ccccc2)n(C(C)CC)c1=O` (stereo unspecified), the inhibition was 0.7% (inactive). In the case of `O=C(c1cccnc1NCc1ccccc1)N1CCOCC1` it was 5.8% (inactive); in that of `Cc1ccc(S(=O)(=O)NCC(=O)N(CC(=O)NC2CCCCC2)Cc2ccco2)cc1`, 15.5% (inactive); in that of `COc1ccc(-n2nnnc2SCC(=O)c2ccc(OC)c(OC)c2)cc1`, 66.5% (active). `CC(=NCC1CCCO1)c1c(O)[nH]c(=O)[nH]c1=O` (stereo unspecified): the inhibition is -7.7% (inactive). Under `O=C1C2C3C=CC(C4CC34)C2C(=O)N1/N=C/c1ccc(-c2ccccc2[N+](=O)[O-])o1` (stereo unspecified) stands 72.2% (active). For `O=C1NC2(CCCCC2)N=C1c1ccccc1`, the inhibition was 25% (inactive). Take `Cn1c(NC(=O)c2ccco2)c(-c2ccccc2Cl)c(=O)c2ccccc21`: the inhibition was -6.5% (inactive). Regarding `CCOC(=O)C(=O)Nc1nc(-c2ccccc2)c(CC)s1`, the inhibition is 3.5% (inactive).

As for `Cn1c2ccccc2c2c(C(=O)N3CCN(c4ccc(F)cc4)CC3)cn(C3CCCC3)c(=O)c21`, the inhibition was 85.8% (active). In the case of `CCOc1ccc(CNC(=O)C2CCC(=O)N2C2CCCC2)cc1OC` (stereo unspecified), the inhibition was -0.1% (inactive). In the case of `O=C(CC1N=C2c3ccccc3N=C(SCc3ccccc3Cl)N2C1=O)NCc1ccco1` (stereo unspecified), the inhibition was 37.8% (inactive). In the case of `COc1ccc(N2CCN(Cc3ccc(Br)s3)CC2)cc1` it was 96.1% (active); in that of `O=C(OC1CCOC1=O)c1ccc(-c2nc3ccccc3s2)s1` (stereo unspecified), 11.3% (inactive). Under `CCCSc1nc2c(c(=O)n(C)c(=O)n2C)n1Cc1ccc(C)cc1` stands 17.6% (inactive); under `CC(C)(C)c1ccc(NC(=O)NCc2ccco2)cc1`, 2% (inactive). In the case of `CC1=NN(C(=O)Cc2ccc(C)cc2)C(O)(c2cccnc2)C1` (stereo unspecified) it was 62.6% (active). Turning to `CCCNC(=S)NC1CC2CCCC(C1)N2CC(C)C` (stereo unspecified), the inhibition is 6.3% (inactive).
